“And” between values parts separate entries of the source, which are not always exact repeats. Equal entries are not always repeated. Records with an inconclusive call do not appear. Some compounds were tested as several samples or in several runs, with calls that do not always agree. The source made the active and inactive calls. Unless noted, the call rests on the fitted dose curve; in most records, active means well fitted curve in the direction sought with a large enough effect; inconclusive means small, poorly fitted or top-dose-only effect, or another doubt; inactive means no such curve, though single readings can be large; an effect the other way counts as inactive or inconclusive.

Experiment [1] in a line: qHTS profiling of the MIPE4 collection as inhibitors of Plasmodium falciparum (DD2) proliferation (AID 743345; call rule not given here). Particulars: P. falciparum Dd2 in erythrocytes, SYBR Green DNA, 72 h; at 28.5 µM (top of the series) unless noted. Summed up: (§1)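 Parasite DNA was quantified by SYBR Green I fluorescence (ex 485, em 535 nm) after overnight lysis in saponin/Triton buffer at room temperature. Cultures at 0.3% parasitemia and 2.5% hematocrit were first exposed to compound for 72 h at 37 C; signals were normalised to artemisinin (0.29 uM) and vehicle wells.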

Experiment [2] in a line: qHTS profiling of the MIPE4 collection as inhibitors of Plasmodium falciparum (DD2) proliferation (Rep 2) (AID 743346; call rule not given here). Particulars: P. falciparum Dd2 in erythrocytes, SYBR Green DNA, 72 h; at 28.5 µM (top of the series) unless noted. Summed up: as §1
In general terms: qHTS replaces the single test concentration by a dilution series.

Experiment [3] is described as follows: qHTS profiling of the MIPE4 collection as inhibitors of Plasmodium falciparum (HB3) proliferation (AID 743347; call rule not given here;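 further: plate controls were DMSO vehicle wells for no effect and artemisinin wells for full effect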). Conditions: P. falciparum HB3 in erythrocytes, SYBR Green DNA, 72 h; at 28.5 µM (top of the series) unless noted. The essentials:
as §1

Experiment [4] in a line: High-throughput drug toxicity screening in the BPDCN cell line Gen2.2 (AID 1224824; call rule not given here;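 further: cells exposed to compounds for 48 h before reading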). Conditions: Gen2.2 BPDCN cells; at 45.8 µM (top of the series) unless noted. Summed up:
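Seed 500 exponentially growing Gen2.2 cells/well; add compounds by pin tool; incubate 48 h, 37 °C, 5% CO2; add CellTiter-Glo, 15 min RT; read luminescence. % activity vs DMSO (100%) and bortezomib (0%).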

Experiment [5] can be described thus: High-throughput drug toxicity screening in the BPDCN cell line Cal-1 (AID 1224825; call rule not given here). Particulars: Cal-1 BPDCN cell viability, qHTS; at 45.8 µM (top of the series) unless noted. Summed up:
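CellTiter-Glo luminescence after 48 h compound exposure; percent activity scaled with DMSO as 100% and bortezomib (9.2 uM final) as 0%. Cal-1 cells seeded at 500/well in RPMI, 10% FBS, no phenol red.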

The nature of experiment [6]: qHTS assay for measurement of the activity of small molecule inhibitors on Zika virus induced Caspase-3 activity in human iPSC derived neural progenitor cells (hNPCs) (AID 1224857). Further: nearly all actives have a fitted effect of over 65% in size. Further: potency means the concentration at half of the fitted maximal effect. Summed up:
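Pretreat hNPCs with compound 1 h; infect ZIKV 2 FFU/cell; 6 h 37 C, 5% CO2; Caspase-Glo 3/7, 30 min RT; luminescence; normalize to no-virus and virus-only wells.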

A short description of experiment [7]: qHTS assay for measurement of the activity of small molecule inhibitors on Zika virus induced Caspase-3 activity in human astrocytoma cells (AID 1224859). Further: potency means the concentration at half of the fitted maximal effect. The essentials: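 Human SNB-19 astrocytoma cells in RPMI 1640 with 10% FBS receive compound one hour ahead of Zika virus at 2 FFU/cell. After 6 h infection, caspase-3/7 activity is detected by Caspase-Glo luminescence.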

Experiment [8] can be described thus: qHTS Screen of the MIPE 4.0 Collection Against Ewings Sarcoma (RDES) (AID 1259252). Further: nearly all actives have a fitted effect of over 35% in size. Further: potency means the concentration at half of the fitted maximal effect. The essentials: (§2)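 Dose series incubated 48 h with cells in RPMI plus 5% FBS, glutamine and penicillin/streptomycin; cell viability then quantified via CellTiter-Glo.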
Experiment [9] is described as follows: qHTS Screen of the MIPE 4.0 Collection Against Ewings Sarcoma (TC71) (AID 1259253). Further: nearly all actives have a fitted effect of over 40% in size. Further: potency means the concentration at half of the fitted maximal effect. The essentials:
as §2

The nature of experiment [10]: qHTS Screen of the MIPE 4.0 Collection Against Ewings Sarcoma (EW8) (AID 1259255). Further: nearly all actives have a fitted effect of over 35% in size. Further: potency means the concentration at half of the fitted maximal effect.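 On viability: 100% = DMSO-treated cells and 0% = medium-only wells without cells.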 Summed up:
as §2

Experiment [11] is described as follows: qHTS Screen of the MIPE 4.0 Collection Against Ewings Sarcoma (TC32) (AID 1259256). Further: nearly all actives have a fitted effect of over 45% in size. Further: potency means the concentration at half of the fitted maximal effect. The essentials: as §2
Experiment [12] in a line: qHTS assay to identify small molecule inhibitors of chordoma cells - UCH-1 (AID 1259355). Further: on the % scale 0 is the no-effect control and ±100 the full control effect; nearly all actives have a fitted effect of over 55% in size. The essentials: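 Screening used approved and investigational drugs in 15-point titration against 800 seeded cells per well. A fixed combination of auranofin with camptothecin, doxorubicin, rubitecan and topotecan followed compound addition, and growth was scored by CellTiter-Glo after 48hr.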

Experiment [13] can be described thus: qHTS assay to identify small molecule inhibitors of chordoma cells - UCH-2 (AID 1259356). Further: on the % scale 0 is the no-effect control and ±100 the full control effect.
Experiment [14] is described as follows: P-glycoprotein substrates identified in KB-3-1 adenocarcinoma cell line, qHTS therapeutic library screen (AID 1346986). Further: nearly all actives have a fitted effect of over 60% in size. Summed up: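 Viability by CellTiter-Glo after 72 h compound exposure at 37 degree C, 5% CO2. Cytotoxic call: curve class -1.1 to -2.4, maximum response >50%, AC50 < 10 uM, compared across KB-3-1 and P-gp-overexpressing KB-8-5-11.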
The nature of experiment [15]: Identifying Small Molecule Inhibitors of Pancreatic Cancer Stem Cells (A2780, Spheroid) (AID 1259357).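 Further: spheroids pre-formed over 14 days in stem cell medium on hydrogel; compound exposure lasted 48 h before the ATP luminescence read; 100% = DMSO treated cells and 0% = wells without cells.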 Conditions: Potency: A2780 spheroid viability. The essentials: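 Spheroids grown 14 days in stem cell media on hydrogel-coated nonadherent plates; 2D lines seeded directly. Compounds added after 4 h attachment, 48 h at 37C, 5% CO2; CellTiter-Glo luminescence normalized to DMSO (no inhibition) and no-cell wells (full inhibition).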

The nature of experiment [16]: Identifying Small Molecule Inhibitors of Pancreatic Cancer Stem Cells (SN12C, Adherent) (AID 1259358).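 Further: cell survival measured after 48 h of compound exposure.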 The essentials: (§3)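 Endpoint: ATP-based luminescence, 48 h drug exposure. Bortezomib at 9.2 uM final as full-kill control; DMSO vehicle as negative control; activity normalized between vehicle and cell-free wells.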
The nature of experiment [17]: Identifying Small Molecule Inhibitors of Pancreatic Cancer Stem Cells (A278, Adherent) (AID 1259361).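 Further: viability read after 48 h compound exposure; 100% = DMSO-treated cells and 0% = cell-free media-only wells; nearly all actives have a fitted effect of over 35% in size.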 The essentials: as §3

In the case of `Nc1ccn([C@@H]2O[C@H](CO)[C@@H](O)C2O)c(=O)n1` (some centres not stated), the parasite growth remaining, % of DMSO control (lower = more inhibition) in experiment [1] is 137%. Further, the parasite growth, % of control (lower = inhibition) in [2] came to 71%. The growth, % of control in experiment [3] was 107%. Further, the cell viability, % of control (lower = more cytotoxic) in experiment [4] is 225%. Besides, the viability (% of control) in [5] was found to be 92.2%. Besides, the Potency result in [6], in experiment [7], in [8], in experiment [9], in experiment [10] and in experiment [11] was “inactive” each time. Besides, the Potency entry in experiment [12], in experiment [13] and in [14] was “inactive” in each case.

In the case of `c1ccc2[nH]c(-c3cscn3)nc2c1`, in experiment [1], the parasite growth remaining, % of DMSO control (lower = more inhibition) is 87.1%. In experiment [2], this compound returned a parasite growth, % of control (lower = inhibition) of 33.5%. This compound also displayed a growth, % of control in experiment [3] of 9.5%. The cell viability, % of control (lower = more cytotoxic) in experiment [4] stood at 245%. In experiment [5], the viability (% of control) stood at 102%. The Potency in experiment [6] and in [7] was 16.6 µM (active) in each case. The Potency result in [8], in experiment [9], in experiment [10], in [11], in experiment [12] and in experiment [13] was “inactive” throughout.

On to `NCCCCNCCCN`, for which the parasite growth remaining, % of DMSO control (lower = more inhibition) in experiment [1] was 95.4%. This compound returned a parasite growth, % of control (lower = inhibition) in [2] of 90.4%. The growth, % of control in [3] is 577%. Moreover, the cell viability, % of control (lower = more cytotoxic) in [4] was 3.46%. The viability (% of control) in experiment [5] came out at 3.12%. Further, the Potency entry in [6], in experiment [7], in experiment [8], in [9] and in [11] was “inactive” in each case.

Regarding `Clc1ccc2c(N3CCN(CCCN4CCN(c5ccnc6cc(Cl)ccc56)CC4)CC3)ccnc2c1`, the parasite growth remaining, % of DMSO control (lower = more inhibition) in experiment [1] is 9.96% [at 9.64 µM]. In experiment [2], this compound gave a parasite growth, % of control (lower = inhibition) of 21.1% [at 9.64 µM]. This compound displayed a growth, % of control in experiment [3] of 14.1% [at 9.64 µM]. The cell viability, % of control (lower = more cytotoxic) in [4] was determined as 88.7% [at 23.2 µM]. For the same compound, in experiment [5], the viability (% of control) was determined as 112% [at 23.2 µM]. The Potency result in experiment [6], in experiment [7], in [8], in experiment [9], in [10] and in experiment [11] was “inactive” each time.

Turning to `CNC[C@@H](O)[C@@H](O)[C@H](O)[C@H](O)CO`, the parasite growth remaining, % of DMSO control (lower = more inhibition) in [1] is 123%. This compound also came in with a parasite growth, % of control (lower = inhibition) in [2] of 82.7%. The compound also gave a growth, % of control in [3] of 75.9%. Also, in experiment [4], the cell viability, % of control (lower = more cytotoxic) turned out to be 216%. Moreover, the viability (% of control) in experiment [5] was determined as 115%. Further, the Potency result in [6], in experiment [7], in experiment [8], in [9], in [10] and in experiment [11] was “inactive” in each case. The Potency entry in [12] and in [13] was “inactive” throughout.

As for `CCCS(=O)c1ccc2nc(NC(=O)OC)[nH]c2c1` (configuration not stated), the cell viability, % of control (lower = more cytotoxic) in experiment [4] is 32.3%. For the same compound, in experiment [5], the viability (% of control) turned out to be 13.7%. In addition, the Potency in [6] was 10 µM (active) and 16.6 µM (active); in [7] it was 20.9 µM (active); in experiment [8] it was 20.9 µM (active); in [9], 23.5 µM (active); in [10], 20.9 µM (active); in experiment [11], 23.5 µM (active).

In the case of `Cc1cccc(C#Cc2ccccc2)n1`, the parasite growth remaining, % of DMSO control (lower = more inhibition) in experiment [1] came out at 98.6%. Besides, the parasite growth, % of control (lower = inhibition) in [2] was found to be 36.6%. This compound showed a growth, % of control in experiment [3] of 42%. Further, in experiment [4], the cell viability, % of control (lower = more cytotoxic) was 40.7%. In addition, in experiment [5], the viability (% of control) amounted to 57.2%. Moreover, the Potency result in experiment [6] was “inactive and 6.31 µM (active)”; in experiment [7] it was “inactive and 3.98 µM (active)”; in experiment [10], 18.7 µM (active). In addition, the Potency result in [15] and in [16] was “inactive” throughout. In [17], the IC50 (viability decrease) result was “inactive”.

Take `OC(CN1CCN(c2cccc(Cl)c2)CC1)C(c1ccccc1)c1ccccc1` (configuration not stated): in experiment [1], the parasite growth remaining, % of DMSO control (lower = more inhibition) was 90.9%. The parasite growth, % of control (lower = inhibition) in [2] is 66%. In addition, the growth, % of control in [3] came to 47%. The cell viability, % of control (lower = more cytotoxic) in experiment [4] turned out to be 319%. The viability (% of control) in [5] stood at 88.8%. Besides, the Potency entry in experiment [6], in experiment [7] and in experiment [8] was “inactive” each time. Further, in experiment [11], the Potency is 16.6 µM (active).

In the case of `NC(=NCc1ccccc1)NC(=O)c1nc(Cl)c(N)nc1N`, the parasite growth remaining, % of DMSO control (lower = more inhibition) in [1] is 98.4%. Moreover, the parasite growth, % of control (lower = inhibition) in experiment [2] worked out at 83.5%. The growth, % of control in [3] is 98.4%. In [4], the cell viability, % of control (lower = more cytotoxic) was found to be 130%. The viability (% of control) in experiment [5] is 133%. The Potency result in experiment [6] and in experiment [7] was “inactive” in each case. Moreover, the Potency in experiment [8] is 16.6 µM (active).

(Values after PubChem BioAssay (NCATS).)
